Assay results reported in PubChem BioAssay (Tox21).
Inconclusive results are not listed. Unmarked numbers belong to inactive results. Unless noted, calls follow the shape of the full dose curve.

Experiment: qHTS assay to identify small molecule agonists of H2AX (AID 1224845; active = well fitted activation curve with a large enough effect in the signal ratio in the repeat runs, not every such curve was filed as active; the % refers to the signal ratio)
Conditions: CHO-K1 phospho-H2AX Ser139 HTRF, 3 h; series mostly up to 154 µM; activation (H2AX phosphorylation): at the top concentration
Procedure, shortened: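 Phospho-H2AX Ser139 measured by HTRF (ex 320 nm; em 665 and 620 nm) after 24 hr antibody incubation. Compounds, 15 concentrations, 0.76% DMSO, were applied to CHO-K1 cells for 3hr at 37C before lysis.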
% is scaled to controls: 0 for no effect and ±100 for the full control effect.

Row | Compound | activation (H2AX phosphorylation)
1 | COc1nc(C)nc(NC(=O)NS(=O)(=O)c2ccccc2OCCCl)n1 | 1.48%
2 | Cc1ccsc1C(=CCCN1CCC[C@@H](C(=O)O)C1)c1sccc1C | 1.71% [at 70.9 µM]
3 | CN1C(=O)CC(c2ccccc2)C1=O (stereo unspecified) | -4.66% [at 70.9 µM]
4 | O=C(O)c1cccc(Cl)c1Cl | 0.204%
5 | CCC(=O)c1ccc2c(c1)N(CCCN(C)C)c1ccccc1S2 | 8.88% [at 70.9 µM]
6 | CC(C)(C)c1ccc(OC(=O)c2ccccc2O)cc1 | 0.774%
7 | CC(C)(C)C1CCCCC1=O (stereo unspecified) | -1.68%
8 | Cc1ncc(CO)c(CN)c1O | 0.73% [at 70.9 µM]
9 | CCOc1ccc(OCC)c(Cl)c1 | 4.38%
10 | CC1(O)CSC(C)(O)CS1 (stereo unspecified) | 0.179%
11 | CCN(CC)CCOc1ccc(Cc2ccccc2)cc1 | 0.737% [at 70.9 µM]
12 | CN1CCN(N)CC1 | 0.0195% [at 70.9 µM]
13 | COC(=O)C(C)O (stereo unspecified) | 1.25%
14 | CCOc1ccc(NS(=O)(=O)c2ccc(N)cc2)nn1 | -0.272% [at 70.9 µM]
15 | Cc1ccc(C(C)C)cc1O | 0.912%
16 | CCCCCCn1c(=O)c2c(ncn2C)n(C)c1=O | -0.6% [at 70.9 µM]
17 | CCC(=O)Nc1ccc(O)cc1 | 6.39% [at 70.9 µM]
18 | CC(CNC1CCCCC1)OC(=O)c1ccccc1 (stereo unspecified) | 0.138% [at 70.9 µM]
19 | CN1CCN(c2c(F)cc3c(=O)c(C(=O)O)cn(CCF)c3c2F)CC1 | 1.55% [at 70.9 µM]
20 | O=CCCc1ccccc1 | 0.25%
21 | CCCc1c2oc(C(=O)O)cc(=O)c2cc2c(=O)cc(C(=O)O)n(CC)c12 | -2.81% [at 70.9 µM]
22 | C=CCCCCCCCCO | 0.685%
23 | CCCCCCCCCC#N | 3.59%
24 | CCCCNc1cc(C(=O)O)cc(S(N)(=O)=O)c1Oc1ccccc1 | -0.897% [at 70.9 µM]
25 | CC/C=C\CCOC(=O)C(C)C | 1.02%
26 | FC(F)(F)C(Cl)(Cl)Cl | 0.54%
27 | NC(=O)Cc1cccc(C(=O)c2ccccc2)c1N | -2.4% [at 70.9 µM]
28 | CN1CCN(C2=Nc3cc(F)ccc3Cc3ccccc32)CC1 | 0.47% [at 70.9 µM]

Experiment: qHTS assay to identify small molecule agonists of the hypoxia (HIF-1) signaling pathway (AID 1224846; active = well fitted activation curve with a large enough effect in the signal ratio in the repeat runs, not every such curve was filed as active; the % refers to the signal ratio)
Conditions: HRE-bla ME-180 cells, beta-lactamase ratio, 17 h; series mostly up to 76.8 µM; activation: at the top concentration
Procedure, shortened: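 Cell line: CellSensor HRE-bla ME-180; 2,000 cells/well; 0.5% dialyzed FBS; 5 h preincubation; DMSO compound pin transfer; 17 h, 37C, 5% CO2; CCF4-AM added; bla FRET signal scored for activation.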

Row | Compound | activation
29 | C[C@@H]1CN(c2c(F)c(N)c3c(=O)c(C(=O)O)cn(C4CC4)c3c2F)C[C@H](C)N1 | 0.203% [at 15.8 µM]
30 | COc1nc(C)nc(NC(=O)NS(=O)(=O)c2ccccc2OCCCl)n1 | 0.0439%
31 | Cc1ccsc1C(=CCCN1CCC[C@@H](C(=O)O)C1)c1sccc1C | 0.378% [at 35.5 µM]
32 | C=CCCC=C | 1.27%
33 | O=C(O)c1cccc(Cl)c1Cl | 0.605%
34 | OCC(CBr)(CBr)CBr | -0.733%
35 | CCC(=O)c1ccc2c(c1)N(CCCN(C)C)c1ccccc1S2 | -1.47% [at 35.5 µM]
36 | CC(C)(C)c1ccc(OC(=O)c2ccccc2O)cc1 | -1.35%
37 | CN(C)C(=O)NC1(c2ccccc2)CCN(CCC[C@]2(c3ccc(Cl)c(Cl)c3)CCCN(C(=O)c3ccccc3)C2)CC1 | 0.323% [at 15.8 µM]
38 | Oc1ccccc1F | -0.507%
39 | CC(C)(C)C1CCCCC1=O (stereo unspecified) | 0%
40 | C/C(=N\O)[C@@H](C)NCC(C)(C)CN[C@H](C)/C(C)=N/O | -1.73% [at 35.5 µM]
41 | Cc1ncc(CO)c(CN)c1O | -0.415% [at 35.5 µM]
42 | Cc1nc(N)nc(N)c1-c1ccc(Cl)c(Cl)c1 | 2.54% [at 35.5 µM]
43 | CCOc1ccc(OCC)c(Cl)c1 | -0.812%
44 | CC1(O)CSC(C)(O)CS1 (stereo unspecified) | -1.2%
45 | CCN(CC)CCOc1ccc(Cc2ccccc2)cc1 | 1.86% [at 35.5 µM]
46 | O=S(=O)(O)C(F)(F)F | -0.75%

Row | Compound | activation
47 | COC(=O)C(C)O (stereo unspecified) | 1.04%
48 | CCOc1ccc(NS(=O)(=O)c2ccc(N)cc2)nn1 | -0.429% [at 35.5 µM]
49 | Cc1ccc(C(C)C)cc1O | -1.15%
50 | CCCCCCn1c(=O)c2c(ncn2C)n(C)c1=O | -0.0395% [at 35.5 µM]
51 | CCC(=O)Nc1ccc(O)cc1 | 0.0672% [at 35.5 µM]
52 | CN1CCN(c2c(F)cc3c(=O)c(C(=O)O)cn(CCF)c3c2F)CC1 | 0.37% [at 35.5 µM]
53 | O=CCCc1ccccc1 | -0.796%
54 | CCCc1c2oc(C(=O)O)cc(=O)c2cc2c(=O)cc(C(=O)O)n(CC)c12 | 0.0449% [at 35.5 µM]
55 | C=CCCCCCCCCO | -0.435%
56 | CCCCCCCCCC#N | 0.2%
57 | CCCCNc1cc(C(=O)O)cc(S(N)(=O)=O)c1Oc1ccccc1 | -1.64% [at 35.5 µM]
58 | O=Cc1ccc(O)c(O)c1O | 0.229% [at 35.5 µM]
59 | CC/C=C\CCOC(=O)C(C)C | -0.24%
60 | FC(F)(F)C(Cl)(Cl)Cl | -0.519%
61 | NC(=O)Cc1cccc(C(=O)c2ccccc2)c1N | -0.979% [at 35.5 µM]
62 | O=C1CCCCC1C1CCCCC1 (stereo unspecified) | -2.1%
63 | CN1CCN(C2=Nc3cc(F)ccc3Cc3ccccc32)CC1 | 2.15% [at 35.5 µM]

Experiment: qHTS assay to identify small molecule agonists of H2AX - cell viability counter screen (AID 1224847);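 also: wild-type CHO-K1 cells; top concentration of the series differs between compounds; nearly all actives have a fitted effect of over 30% in size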
Conditions: CHO-K1 viability, CellTiter-Glo luminescence, 3 h; series mostly up to 154 µM; activity change, negative = cytotoxicity: at the top concentration
Procedure, shortened: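 Cells plated first: CHO-K1, 1000 per well in 10% FBS medium, incubated overnight at 37C. Then 15-point compound titration added (final DMSO 0.76%) for 3 hr. Finally CellTiter-Glo added and luminescence read.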

Row | Compound | activity change, negative = cytotoxicity
64 | C[C@@H]1CN(c2c(F)c(N)c3c(=O)c(C(=O)O)cn(C4CC4)c3c2F)C[C@H](C)N1 | 2.57% [at 31.6 µM]
65 | COc1nc(C)nc(NC(=O)NS(=O)(=O)c2ccccc2OCCCl)n1 | 3.19%
66 | C=CCCC=C | 0.149%
67 | CN1C(=O)CC(c2ccccc2)C1=O (stereo unspecified) | 1.89% [at 70.9 µM]
68 | O=C(O)c1cccc(Cl)c1Cl | 2.57%
69 | OCC(CBr)(CBr)CBr | -9.5%
70 | CCC(=O)c1ccc2c(c1)N(CCCN(C)C)c1ccccc1S2 | -4.12% [at 70.9 µM]
71 | CN(C)C(=O)NC1(c2ccccc2)CCN(CCC[C@]2(c3ccc(Cl)c(Cl)c3)CCCN(C(=O)c3ccccc3)C2)CC1 | -0.817% [at 31.6 µM]
72 | Oc1ccccc1F | 2.05%
73 | C/C(=N\O)[C@@H](C)NCC(C)(C)CN[C@H](C)/C(C)=N/O | 2.21% [at 70.9 µM]
74 | Cc1ncc(CO)c(CN)c1O | 1.27% [at 70.9 µM]
75 | CCOc1ccc(OCC)c(Cl)c1 | -7.75%
76 | CC1(O)CSC(C)(O)CS1 (stereo unspecified) | -0.0505%
77 | CCN(CC)CCOc1ccc(Cc2ccccc2)cc1 | -10.2% [at 70.9 µM]
78 | CN1CCN(N)CC1 | 0.122% [at 70.9 µM]
79 | COC(=O)C(C)O (stereo unspecified) | 4.9%
80 | Cc1ccc(C(C)C)cc1O | -12.8%
81 | CCCCCCn1c(=O)c2c(ncn2C)n(C)c1=O | -1.08% [at 70.9 µM]
82 | CCC(=O)Nc1ccc(O)cc1 | 5.18% [at 70.9 µM]
83 | O=CCCc1ccccc1 | 1.74%
84 | CCCc1c2oc(C(=O)O)cc(=O)c2cc2c(=O)cc(C(=O)O)n(CC)c12 | 4.8% [at 70.9 µM]
85 | C=CCCCCCCCCO | -9.69%
86 | CCCCCCCCCC#N | -2.92%
87 | CC/C=C\CCOC(=O)C(C)C | -1.13%
88 | FC(F)(F)C(Cl)(Cl)Cl | 4.04%
89 | NC(=O)Cc1cccc(C(=O)c2ccccc2)c1N | 2.96% [at 70.9 µM]
90 | O=C1CCCCC1C1CCCCC1 (stereo unspecified) | -3.52%
91 | CN1CCN(C2=Nc3cc(F)ccc3Cc3ccccc32)CC1 | -1.06% [at 70.9 µM]
